Results reported in PubChem BioAssay (NCI).
This is part of a sample that, as a whole, favours compounds with a hit. Of some 83,000 tested, about 20% had one in any assay.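 Cell lines were cultured in 96-well plates, exposed to a single compound concentration, and assessed for percent growth 48 hours later.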 Active and inactive are the calls of the source. How the source made its calls: active means growth percent below 10; inactive means the rest.

What was measured:
Assay in all cases: NCI-60 one-dose screen, 48 h (100 = growth as untreated, 0 = no growth, -100 = all killed)
NCI-H23 lung = tested on: NCI-H23 lung
NCI-H226 lung = tested on: NCI-H226 lung
NCI-H322M lung = tested on: NCI-H322M lung
HOP-62 NSCLC = tested on: HOP-62 NSCLC
NCI-H460 lung = tested on: NCI-H460 lung
HOP-92 NSCLC = tested on: HOP-92 NSCLC
NCI-H522 lung = tested on: NCI-H522 lung
A549/ATCC NSCLC = tested on: A549/ATCC NSCLC
786-0 renal = tested on: 786-0 renal
COLO 205 colon = tested on: COLO 205 colon

Measured: growth

Oc1ccc(F)c(Nc2nc(SCCN3CCOCC3)nc3c2cnn3CC(Cl)c2ccc(Br)cc2)c1 (stereo not given)
inactive: NCI-H23 lung; 10 µM unless noted 26.3% | NCI-H226 lung; 10 µM unless noted 29.2% | NCI-H322M lung; 10 µM unless noted 80.2% | HOP-62 NSCLC; 10 µM unless noted 30.3% | NCI-H522 lung; 10 µM unless noted 29.2% | A549/ATCC NSCLC; 10 µM unless noted 23.9% | 786-0 renal; 10 µM unless noted 61.2% | COLO 205 colon; 10 µM unless noted 94.6%
active: NCI-H460 lung; 10 µM unless noted 3.31% | HOP-92 NSCLC; 10 µM unless noted 1.93%

COc1ccc(-c2cc(-c3cc(C(C)C)c(O)cc3C)nn2-c2ccc(S(N)(=O)=O)cc2)cc1
active: NCI-H522 lung; 10 µM unless noted 6.99%
inactive: NCI-H23 lung; 10 µM unless noted 41.5% | NCI-H226 lung; 10 µM unless noted 78.6% | NCI-H322M lung; 10 µM unless noted 72.3% | HOP-62 NSCLC; 10 µM unless noted 51.5% | NCI-H460 lung; 10 µM unless noted 33.8% | HOP-92 NSCLC; 10 µM unless noted 45.4% | A549/ATCC NSCLC; 10 µM unless noted 40.4% | 786-0 renal; 10 µM unless noted 25.5% | COLO 205 colon; 10 µM unless noted 122%

COc1ccc(N=Nc2c(N)nn3c(N)c(C#N)c(-c4ccc(C)cc4)nc23)cc1
inactive: NCI-H23 lung; 10 µM unless noted 62.9% | NCI-H226 lung; 10 µM unless noted 54.7% | NCI-H322M lung; 10 µM unless noted 78.7% | HOP-62 NSCLC; 10 µM unless noted 63.6% | NCI-H460 lung; 10 µM unless noted 26.6% | HOP-92 NSCLC; 10 µM unless noted 19.4% | NCI-H522 lung; 10 µM unless noted 48.9% | A549/ATCC NSCLC; 10 µM unless noted 43.3% | 786-0 renal; 10 µM unless noted 80.9% | COLO 205 colon; 10 µM unless noted 85.6%

CC/C(=C(/c1ccc(O)cc1)c1ccc(OCCN(C)C(=O)CCOCCNC(=O)Cc2ccc3c(c2)CN([C@@H]2CCC(=O)NC2=O)C3=O)cc1)c1ccccc1
inactive: NCI-H23 lung; 1 µM 98.2% | NCI-H23 lung; 10 µM 92.8% | NCI-H226 lung; 1 µM 93.9% | NCI-H226 lung; 10 µM 47% | NCI-H322M lung; 1 µM 88.1% | NCI-H322M lung; 10 µM 67% | HOP-62 NSCLC; 1 µM 82.5% | HOP-62 NSCLC; 10 µM 52.3% | NCI-H460 lung; 1 µM 130% | NCI-H460 lung; 10 µM 103% | HOP-92 NSCLC; 1 µM 22.2% | HOP-92 NSCLC; 10 µM 20.8% | NCI-H522 lung; 1 µM 92% | NCI-H522 lung; 10 µM 91.2% | A549/ATCC NSCLC; 1 µM 93.1% | A549/ATCC NSCLC; 10 µM 87.8% | 786-0 renal; 1 µM 97.2% | 786-0 renal; 10 µM 84.2% | COLO 205 colon; 1 µM 102% | COLO 205 colon; 10 µM 62.3%

O=C(Nc1ccc(Cl)c(C(F)(F)F)c1)N1CCN(c2cc(-c3cn(-c4ccccc4)nc3-c3cccc(O)c3)ccn2)CC1
inactive: NCI-H322M lung; 10 µM unless noted 14.8% | HOP-62 NSCLC; 10 µM unless noted 14.5% | A549/ATCC NSCLC; 10 µM unless noted 14.7%
active: NCI-H23 lung; 10 µM unless noted -27.3% | NCI-H226 lung; 10 µM unless noted -16.2% | NCI-H460 lung; 10 µM unless noted 7.84% | HOP-92 NSCLC; 10 µM unless noted -2.61% | NCI-H522 lung; 10 µM unless noted -17.3% | 786-0 renal; 10 µM unless noted 8.51% | COLO 205 colon; 10 µM unless noted -2.61%

C/C(=N/O)c1ccc(NC(=O)CSc2nnc(-c3ccc(-c4nc5ccc(Cl)cc5[nH]4)cc3)o2)cc1
inactive: COLO 205 colon; 10 µM unless noted 50.3%
active: NCI-H23 lung; 10 µM unless noted -59.5% | NCI-H226 lung; 10 µM unless noted -39% | NCI-H322M lung; 10 µM unless noted 3.18% | HOP-62 NSCLC; 10 µM unless noted -82% | NCI-H460 lung; 10 µM unless noted -100% | HOP-92 NSCLC; 10 µM unless noted -53.4% | NCI-H522 lung; 10 µM unless noted -48.6% | A549/ATCC NSCLC; 10 µM unless noted -13.3% | 786-0 renal; 10 µM unless noted -66.1%

O=Cc1cncc(-c2ccc3ncnc(N4CCc5cc(F)c(Cl)cc54)c3c2)c1
inactive: NCI-H23 lung; 10 µM unless noted 44.6% | NCI-H226 lung; 10 µM unless noted 10.8% | HOP-62 NSCLC; 10 µM unless noted 51.9% | NCI-H460 lung; 10 µM unless noted 25.2% | NCI-H522 lung; 10 µM unless noted 59% | A549/ATCC NSCLC; 10 µM unless noted 21.6% | 786-0 renal; 10 µM unless noted 18% | COLO 205 colon; 10 µM unless noted 99.7%
active: NCI-H322M lung; 10 µM unless noted 0.287% | HOP-92 NSCLC; 10 µM unless noted -4.62%

O=C(N/N=C/c1c[nH]c2ccccc12)Nc1ccc(F)c(Cl)c1
active: NCI-H522 lung; 10 µM unless noted -29.1%
inactive: NCI-H23 lung; 10 µM unless noted 28.8% | NCI-H226 lung; 10 µM unless noted 65.6% | NCI-H322M lung; 10 µM unless noted 85.8% | HOP-62 NSCLC; 10 µM unless noted 53.8% | NCI-H460 lung; 10 µM unless noted 23% | HOP-92 NSCLC; 10 µM unless noted 39.9% | A549/ATCC NSCLC; 10 µM unless noted 39.4% | 786-0 renal; 10 µM unless noted 33.9% | COLO 205 colon; 10 µM unless noted 33.7%

CN(C)c1nc(NCCNS(=O)(=O)c2ccc(C(=O)/C=C/c3ccc(C(F)(F)F)cc3)cc2)nc(N2CCOCC2)n1
active: NCI-H23 lung; 10 µM unless noted -64.2% | 786-0 renal; 10 µM unless noted -85.1%
inactive: NCI-H226 lung; 10 µM unless noted 60.8% | NCI-H322M lung; 10 µM unless noted 72% | HOP-62 NSCLC; 10 µM unless noted 80.1% | NCI-H460 lung; 10 µM unless noted 28.8% | HOP-92 NSCLC; 10 µM unless noted 32.3% | NCI-H522 lung; 10 µM unless noted 18.5% | A549/ATCC NSCLC; 10 µM unless noted 16.6% | COLO 205 colon; 10 µM unless noted 16.1%

Cc1cc(C2(c3cc(C)c(OCC(O)CNc4c(C)n(C)n(-c5ccccc5)c4=O)cc3C(C)C)OC(=O)c3ccccc32)c(C(C)C)cc1OCC(O)CNc1c(C)n(C)n(-c2ccccc2)c1=O (stereo not given)
active: HOP-92 NSCLC; 10 µM unless noted -9.82% | NCI-H522 lung; 10 µM unless noted 8.24%
inactive: NCI-H23 lung; 10 µM unless noted 34.7% | NCI-H226 lung; 10 µM unless noted 42% | NCI-H322M lung; 10 µM unless noted 61% | HOP-62 NSCLC; 10 µM unless noted 52% | NCI-H460 lung; 10 µM unless noted 18.2% | A549/ATCC NSCLC; 10 µM unless noted 22.4% | 786-0 renal; 10 µM unless noted 24.2% | COLO 205 colon; 10 µM unless noted 10.6%

COc1ccc(S(=O)(=O)Nc2ccc(-c3ccc4c(c3)NC(=O)/C4=C\c3ccc[nH]3)cc2)cc1OC
inactive: NCI-H322M lung; 10 µM unless noted 31.6% | COLO 205 colon; 10 µM unless noted 39.8%
active: NCI-H23 lung; 10 µM unless noted -25.1% | NCI-H226 lung; 10 µM unless noted -37.8% | HOP-62 NSCLC; 10 µM unless noted 0.497% | NCI-H460 lung; 10 µM unless noted -52.5% | HOP-92 NSCLC; 10 µM unless noted 5.85% | NCI-H522 lung; 10 µM unless noted 2.96% | A549/ATCC NSCLC; 10 µM unless noted -25.8% | 786-0 renal; 10 µM unless noted -9.09%

CC1=C(C(=O)Nc2ccccc2)C(c2cccc(Cl)c2Cl)n2c(nc3ccccc32)N1 (stereo not given)
inactive: NCI-H23 lung; 10 µM unless noted 61.3% | NCI-H226 lung; 10 µM unless noted 70.5% | NCI-H322M lung; 10 µM unless noted 60.3% | HOP-62 NSCLC; 10 µM unless noted 88.6% | NCI-H460 lung; 10 µM unless noted 25.7% | HOP-92 NSCLC; 10 µM unless noted 40.6% | NCI-H522 lung; 10 µM unless noted 25.3% | A549/ATCC NSCLC; 10 µM unless noted 33.2% | 786-0 renal; 10 µM unless noted 53.4% | COLO 205 colon; 10 µM unless noted 63.9%
